Screens: PubChem, The Scripps Research Institute Molecular Screening Center
This is a sample that favours compounds with a hit; in the whole collection about 4.1% have one here.
hgDAF-12 ag = H. glycines DAF-12 receptor agonists, primary screen, cell-based, luminescence, HEK293, GAL4 fusion, UAS-luciferase. Nuclear hormone receptor DAF-12 (Heterodera glycines), GAL4 fusion. HEK293 GAL4-hgDAF12 UAS-luciferase reporter, agonist luminescence; normalized to butyrate control. activation, % at 6.8 µM. 1.8% of 370,000 active;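 active = activation above a cutoff set at the mean of all screened compounds plus 3 SD, cut at about 10% in these data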;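 note: 0% = DMSO wells and 100% = sodium butyrate wells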
DAX1 inh-1 = DAX1 (NR0B1) inhibitors on StAR promoter, primary screen, cell-based, luminescence, SF-1 (NR5A1), full-length DAX-1; HEK293T StAR-luciferase reporter, SF-1/DAX-1 repression relief; inhibition, % at 6.8 µM; 1.1% of 370,000 active;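 active = inhibition above the mean over all tested compounds plus 3 SD, cut at about 3.6% in these data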;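 note: 0% = DAX-1 cells with DMSO and 100% = cells lacking DAX-1 with DMSO; higher inhibition means more luminescence from relief of DAX-1 repression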
hcDAF-12 act = H. contortus DAF-12 nuclear receptor activators, primary screen, cell-based, luminescence, HEK293, lit1-tk-luc reporter. HEK293 hcDAF-12 lit1-tk-luc reporter; 0% DMSO, 100% Δ7-dafachronic acid. activation, % at 6.8 µM. 1.4% of 370,000 active. AID 652067, 2013;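 active = activation above the mean of all tested compounds plus 3 SD, cut at about 5.5% in these data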;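 note: 100% = response to 3 µM Δ7-dafachronic acid high control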
DAX1 inh-2 = DAX1 (NR0B1) inhibitors, primary screen, cell-based, HEK293, Gal4-DAX1, luciferase luminescence; HEK293 Gal4-DAX1 luciferase reporter; Nuclear receptor subfamily 0 group B member 1 (Homo sapiens), P51843; AID 504766, 2011; 0.99% of 340,000 active; inhibition, % at 6.75 µM;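 active = inhibition above the mean over all tested compounds plus 3 SD, cut at about 4.2% in these data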;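 note: 0% = DAX1-transfected cells with DMSO and 100% = empty-vector control cells with DMSO; inhibition shows as a rise in luminescence from relieved DAX1 repression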
ssDAF-12 act = S. stercoralis DAF-12 nuclear receptor activators, primary screen, cell-based, luminescence, HEK293, GRIP1 co-expression, lit1-tk-luc; Nuclear hormone receptor DAF-12 (Strongyloides stercoralis); AID 652126, 2013; HEK293 ssDAF-12/GRIP1 lit1-tk-luc reporter; % of 3 µM dafachronic acid response; activation, % at 6.8 µM; 1% of 370,000 active;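 active = activation above the mean over all tested compounds plus 3 SD, cut at about 0.9% in these data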;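 note: 0% = DMSO-only wells and 100% = 3 µM delta7-dafachronic acid wells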
LXR ag = LXR agonists, Gal4 luciferase reporter, confirmation, counter-screen for hcDAF-12 agonist project, cell-based, luminescence, HEK293, H. contortus campaign; shares compounds with hcDAF-12 act; HEK293 Gal4-LXR tk-luc reporter, 24 h; normalized: DMSO 0%, positive control 100%; 3,400 tested, under 10 active; activation, % at 6.8 µM;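 active = mean percent activation of the reporter above a cutoff set as the average over tested compounds plus their standard deviation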
Target sequence (P55055 whole entry, looked up, the tested form may be a part): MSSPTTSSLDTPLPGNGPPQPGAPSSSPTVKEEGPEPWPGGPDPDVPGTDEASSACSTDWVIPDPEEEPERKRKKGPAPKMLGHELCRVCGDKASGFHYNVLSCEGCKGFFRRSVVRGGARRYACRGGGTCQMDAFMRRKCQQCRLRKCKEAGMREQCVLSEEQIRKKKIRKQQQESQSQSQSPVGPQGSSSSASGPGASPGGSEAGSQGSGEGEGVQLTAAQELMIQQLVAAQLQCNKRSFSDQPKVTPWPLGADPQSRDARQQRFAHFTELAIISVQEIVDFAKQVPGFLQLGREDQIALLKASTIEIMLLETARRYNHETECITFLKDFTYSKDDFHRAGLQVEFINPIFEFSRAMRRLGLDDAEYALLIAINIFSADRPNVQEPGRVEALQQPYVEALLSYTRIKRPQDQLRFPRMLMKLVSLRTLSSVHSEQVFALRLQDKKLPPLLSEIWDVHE
hcDAF12 ag = H. contortus DAF-12 receptor agonists, confirmation, cell-based, luminescence, HEK293, lit1-tk-luc, triplicate. shares compounds with hcDAF-12 act. HEK293 hcDAF-12 lit1-tk-luc reporter; % of Δ7-dafachronic acid response. activation, % at 6.8 µM. 61% of 3,400 active;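 active = mean activation across triplicate tests above the threshold derived from the earlier primary screen, cut at about 5.5% in these data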;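 note: 0% = DMSO only wells and 100% = 3 µM Δ7-dafachronic acid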
An asterisk follows results filed as active; ! = not active in a repeat.

What do the screens show for `Cc1ccc(C(=O)NC(=S)Nc2c(C)ccc3nsnc23)cc1`?
hgDAF-12 ag: 0; DAX1 inh-1: 0; hcDAF-12 act: 7.6*; DAX1 inh-2: 0; ssDAF-12 act: 1.6*; LXR ag: 0; hcDAF12 ag: 3

Results for C[C@@H]1CCCN1c1ccc2c(c1)OCCCN(C1CC1)S2(=O)=O ?
hgDAF-12 ag: -2; DAX1 inh-1: -1; hcDAF-12 act: 0; ssDAF-12 act: -1

What do the screens show for `N/C(=N\OC(=O)c1ccc(F)cc1)c1nonc1N`?
hgDAF-12 ag: 4; DAX1 inh-1: 1; hcDAF-12 act: 0; DAX1 inh-2: 0; ssDAF-12 act: 0

How did COc1cccc(-c2nc(N3CCN(C)CC3)c3ccccc3n2)c1O do in these assays?
hgDAF-12 ag: 8; DAX1 inh-1: 0; hcDAF-12 act: 7.8*; DAX1 inh-2: 1; ssDAF-12 act: 0; LXR ag: 0; hcDAF12 ag: 5

What do the screens show for `O=C(NCc1ccco1)c1ccc(C(F)(F)F)cc1`?
hgDAF-12 ag: 2; DAX1 inh-1: 0; hcDAF-12 act: 0; ssDAF-12 act: -1

Results for O=C(NNC(=O)C1CC1c1ccccc1)c1cccc([N+](=O)[O-])c1 (stereo not drawn) ?
hgDAF-12 ag: 1; DAX1 inh-1: 0; hcDAF-12 act: 0; DAX1 inh-2: -1; ssDAF-12 act: 0

Results for N=c1oc2ccccc2cc1-c1nc(-c2ccccc2)cs1 ?
hgDAF-12 ag: 7; DAX1 inh-1: 2; hcDAF-12 act: 11*; DAX1 inh-2: 2; ssDAF-12 act: 1.1*; LXR ag: 0; hcDAF12 ag: 3

How did O=C(Nc1nccs1)c1cnc2sccn2c1=O do in these assays?
hgDAF-12 ag: 9; DAX1 inh-1: 2; hcDAF-12 act: 8.5*; DAX1 inh-2: 1; ssDAF-12 act: 1.5*; LXR ag: 0; hcDAF12 ag: 7.6*

How did CCN(CC)CCCNC(=O)c1cn(C(C)c2ccccc2)nn1 (stereo not drawn) do in these assays?
hgDAF-12 ag: 5; DAX1 inh-1: 1; hcDAF-12 act: -2; ssDAF-12 act: -1

How did O=C(NCCCCC(NC(=O)c1ccccc1)C(=O)O)OCc1ccccc1 (stereo not drawn) do in these assays?
hgDAF-12 ag: -2; DAX1 inh-1: 0; hcDAF-12 act: 2; ssDAF-12 act: -2

Results for Clc1ccccc1-c1nc(-c2ccncc2)no1 ?
hgDAF-12 ag: 10; DAX1 inh-1: 1; hcDAF-12 act: 7.2*!; DAX1 inh-2: 2; ssDAF-12 act: -1; LXR ag: 2; hcDAF12 ag: 5

Results for Cn1c(=N)n(CC(=O)c2ccccc2)c2ccccc21 ?
hgDAF-12 ag: 11*; DAX1 inh-1: 3; hcDAF-12 act: 18*; ssDAF-12 act: 2.5*; LXR ag: 2; hcDAF12 ag: 25*

Results for O=C(N/N=C/c1ccccc1)C(O)c1ccccc1 (stereo not drawn) ?
hgDAF-12 ag: 0; DAX1 inh-1: 0; hcDAF-12 act: 6.7*; DAX1 inh-2: 0; ssDAF-12 act: 0; LXR ag: 0; hcDAF12 ag: 5.6*
